# Screening data as filed in PubChem BioAssay.
# In the library only some 1.3% were active in any assay of this set; here they are far more common.
# NCOA2 inhibitor: human SRC2 (NCOA2) inhibition. Q15596. HEK293 GAL4-SRC2 luciferase reporter, luminescence. 370,000 tested, 0.17% active. inhibition, % at 9 µM;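 active = inhibition above the mean inhibition of all tested compounds plus 3 SD, set per campaign, cut at about 52% in these data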;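 also: 0% = DMSO treated cells and 100% = cells given Gossypol at 36 µM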
# SRC1 inh: inhibitors of human steroid receptor coactivator 1 (SRC1). Q15788. HEK293 GAL4-SRC1 luciferase reporter, luminescence. inhibition, % at 3.6 µM. 360,000 tested, 0.12% active;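 active = inhibition above the campaign mean plus 3 SD, with each screening campaign given its own cutoff, cut at about 60% in these data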;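 also: 0% = DMSO treated cells and 100% = gossypol at 36 µM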
# SRC3 inh: inhibits human SRC3 coactivator; Q9Y6Q9; inhibition, % at 3.6 µM; 360,000 tested, 0.17% active; HEK293 GAL4-SRC3 luciferase reporter, luminescence;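 active = inhibition above a per-campaign cutoff, the mean of all compounds plus 3 SD, cut at about 60% in these data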;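 also: 0% = DMSO-treated cells and 100% = gossypol-treated cells at 36 µM; higher means less SRC3-driven luciferase light from the GAL4 reporter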
# LRH-1 inv ag: inverse agonists of human LRH-1 (NR5A2); O00482; 360,000 tested, 0.13% active; HEK293T StAR-luciferase reporter, LRH-1 transfected, 24 h; inhibition, % at 3.6 µM;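 active = inhibition above the mean inhibition of all tested compounds plus 3 SD, cut at about 73% in these data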;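 also: 0% = DMSO wells and 100% = reporter-only cells lacking LRH-1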
# Target sequence (O00482 whole entry, looked up): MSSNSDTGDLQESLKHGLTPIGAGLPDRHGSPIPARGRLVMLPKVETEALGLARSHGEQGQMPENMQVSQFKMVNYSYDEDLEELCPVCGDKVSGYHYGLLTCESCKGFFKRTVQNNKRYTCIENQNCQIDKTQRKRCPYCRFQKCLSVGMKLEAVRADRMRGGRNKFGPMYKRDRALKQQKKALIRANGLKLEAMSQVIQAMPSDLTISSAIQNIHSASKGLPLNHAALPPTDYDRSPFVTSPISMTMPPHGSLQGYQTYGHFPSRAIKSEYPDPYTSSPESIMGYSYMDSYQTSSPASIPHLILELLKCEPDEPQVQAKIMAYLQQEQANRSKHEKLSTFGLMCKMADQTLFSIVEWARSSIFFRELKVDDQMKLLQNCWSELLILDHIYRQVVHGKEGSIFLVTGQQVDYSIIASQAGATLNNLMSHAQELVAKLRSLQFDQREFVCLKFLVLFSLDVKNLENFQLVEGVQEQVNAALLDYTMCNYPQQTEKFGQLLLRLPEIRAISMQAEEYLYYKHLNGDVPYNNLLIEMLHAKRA
# COUP-TFII inh: NR2F2 (human) inhibition, primary screen. 370,000 tested, 0.7% active. HEK293T NGFI-A luciferase reporter, luminescence. P24468. inhibition, % at 8.6 µM;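 active = inhibition above a per-plate cutoff, mean inhibition of test wells between control levels plus 3 SD, cut at about 38% in these data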;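 also: cells cotransfected with COUP-TFII expression vector driving the NGFI-A reporter; 0% = median of COUP-TF2 test wells and 100% = reporter-only cells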
# Gli-Sufu antag: antagonists of Gli-Sufu signaling; Sufu-KO-LIGHT fibroblasts, Gli luciferase reporter luminescence; inhibition, % at 5 µM; 340,000 tested, 0.74% active; AID 588413;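 active = inhibition above about 55%, limit read from the data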;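 also: 0% = DMSO-treated cells and 100% = wells with medium but no cells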
# Gli-Sufu confirm: Gli-SUFU antagonism confirmation, single concentration; shares compounds with Gli-Sufu antag; Sufu-KO-LIGHT cells, Gli luciferase reporter, luminescence; 2,500 tested, 40% active; inhibition, % at 5 µM;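 active = mean inhibition at 5 µM reaching about 45%, limit read from the data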;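 also: plate controls were DMSO-treated cells for no effect and wells lacking cells for full effect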
# Gli cytotox: cytotoxicity counter-screen for Gli-SUFU antagonists; shares compounds with Gli-Sufu antag; Sufu-KO-LIGHT cells cytotoxicity, ATP luminescence; cytotoxicity, % at 5 µM; 2,500 tested, 32% active; AID 651994;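 active = mean cytotoxicity at 5 µM above about 25%, limit read from the data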;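 also: cells exposed to compound overnight for roughly 16 to 18 hours; plate controls were DMSO wells with cells for no effect and medium without cells for full effect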
# Wnt3a cs: counter-screen for Gli-SUFU antagonists: Wnt3a reporter inhibition; 2,500 tested, 20% active; inhibition, % at 6.25 µM; shares compounds with Gli-Sufu antag; Wnt-LIGHT cells, Wnt3a-driven luciferase reporter, luminescence; AID 651995;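 active = mean inhibition above about 25%, limit read from the data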
# VP16 Luc counter: inhibits VP16 reporter, flagging COUP-TFII antagonist hits; HEK293 Gal4-VP16 luciferase reporter, luminescence; inhibition, % at 8.5 µM; shares compounds with COUP-TFII inh; 2,500 tested, 25% active; in the data active = inhibition above about 13%
# COUP-TFII conf: confirmation of human COUP-TFII (NR2F2) inhibitors; shares compounds with COUP-TFII inh; HEK293 NGFI-A luciferase reporter, luminescence; inhibition, % at 8.5 µM; 2,500 tested, 45% active; AID 687008;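 active = mean inhibition over three repeats above a set limit taken from the earlier primary screen, cut at about 38% in these data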;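 also: 100% = cells given the luciferase reporter alone without the COUP-TF2 vector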
# An asterisk follows results filed as active; · = no result shown.
SMILES,NCOA2 inhibitor,SRC1 inh,SRC3 inh,LRH-1 inv ag,COUP-TFII inh,Gli-Sufu antag,Gli-Sufu confirm,Gli cytotox,Wnt3a cs,VP16 Luc counter,COUP-TFII conf
Cc1cccnc1CN1CCN(C(=O)c2cc(COc3ccc4ncccc4c3)on2)CC1,34,-55,19,30,63*,62*,66*,27*,27*,-1,38*
CCc1nc(C)cn1S(=O)(=O)c1cc(C)c(OC)c(C)c1C,24,-3,14,-5,49*,60*,52*,30*,55*,7,40*
CC(C)(C)NC(=O)CN(C(=O)CCC(=O)Nc1nccs1)c1cccc(C(F)(F)F)c1,1,4,10,11,3,55,27,16,-17,·,·
S=C(Nc1ccccc1)Nc1ccc(OCc2ccc(Cl)cc2Cl)cc1,82*,55,60,50,76*,58*,68*,29*,103*,70*,71*
S=C(NCCc1ccccc1)Nc1cccc2cnccc12,18,19,28,45,67*,51,58*,18,34*,1,61*
Cc1ccc(-c2cc3cccc[n+]3cc2-c2ccc(C)cc2)cc1,1,51,55,84*,66*,86*,89*,27*,48*,8,54*
c1csc(CCNc2ncnc3sc4c(c23)CCC4)c1,17,16,29,46,67*,56*,60*,30*,1,3,46*
O[C@@H]1CN(Cc2ccc(-n3cccn3)cc2)CC[C@H]1N1CCN(c2ccccc2F)CC1,10,7,-9,27,49*,59*,46*,27*,-15,9,36
Cc1cccc(-n2ncc3c(N(C)C4CCCCC4)ncnc32)c1,62*,81*,81*,77*,87*,56*,76*,69*,99*,49*,92*
O=C(COCc1ccccc1)N1CC[C@H]2[C@H](CCCN2Cc2ccc(F)cc2)C1,18,·,·,·,-13,·,·,·,·,·,·
CCN(CC)S(=O)(=O)c1ccc(N2CCN(c3ccccc3OC)CC2)c(N)c1,18,5,12,16,48*,66*,78*,28*,32*,6,22
COc1ccccc1N1CCN(N=Cc2ccccc2Br)CC1,2,·,·,·,-21,·,·,·,·,·,·
CCC(O)C1CCN(C(=O)c2cc(COc3ccc4ncccc4c3)on2)CC1 (stereo unspecified),4,24,1,33,72*,73*,65*,20,40*,5,63*
CCOC(=O)N1CCC(NC(=O)C2CCCN(Cc3nc(-c4cccc(Cl)c4)oc3C)C2)CC1 (stereo unspecified),28,13,17,15,48*,54,60*,34*,-9,0,29
Cc1oc(-c2ccc(Cl)cc2)nc1CN1CCCC(C(=O)NC2CC2)C1 (stereo unspecified),16,7,-19,7,6,10,·,·,·,·,·
CC(C)CC(=O)/C(=C/c1ccc(N(C)C)cc1)n1cncn1,6,11,5,10,12,5,·,·,·,·,·
CCOC(=O)Cc1ccc(NC(=O)c2ccc(C(C)(C)C)cc2)cc1,78*,3,9,29,58*,60*,68*,22,101*,46*,53*
Clc1ccc(-c2nnc(CSc3nnc(-c4cccs4)n3Cc3ccccc3)o2)cc1,25,27,21,41,51*,68*,66*,32*,10,8,47*
N=c1c2c(n(Cc3ccc(Cl)c(Cl)c3)c3c1CCC3)CCCC2,-46,63*,68*,96*,64*,83*,89*,19,36*,16*,47*
O=C(NCC1(c2ccccc2)CCCC1)C(=O)NCC1(c2ccccc2)CCCC1,-9,6,-1,-8,-2,20,·,·,·,·,·
CCc1nnc(NC(=O)CCC(=O)N2CCN(S(=O)(=O)c3cc(Cl)ccc3OC)CC2)s1,14,-8,-5,-17,-2,48,·,·,·,·,·
O=C(COC(=O)c1cnccn1)c1cccc([N+](=O)[O-])c1,-2,0,10,-4,5,50,19,16,0,·,·
COC(=O)C1CN(C2CCCC2)CCS(=O)(=O)N1Cc1ccc(OC)cc1 (stereo unspecified),20,·,·,·,8,·,·,·,·,·,·
O=C(NC(Nc1nc2ccc([N+](=O)[O-])cc2s1)(C(F)(F)F)C(F)(F)F)c1cccnc1,-29,69*,78*,91*,77*,84*,87*,35*,81*,7,70*
CCC(C)(C)c1ccc(Oc2ccc(N)cc2)cc1,91*,68*,77*,69,95*,74*,83*,31*,105*,91*,98*
SMILES,NCOA2 inhibitor,SRC1 inh,SRC3 inh,LRH-1 inv ag,COUP-TFII inh,Gli-Sufu antag,Gli-Sufu confirm,Gli cytotox,Wnt3a cs,VP16 Luc counter,COUP-TFII conf
CC(C)C(=O)NC(c1ccco1)c1ccc2cccnc2c1O (stereo unspecified),34,11,45,38,5,-3,·,·,·,·,·
CCCCNS(=O)(=O)/C=C/c1ccc(F)cc1CNC(=O)OC(C)(C)C,-3,·,·,·,20,·,·,·,·,·,·
CC(Sc1nc2ccccc2c(=O)n1C)C(=O)N(C)C1CCCCC1 (stereo unspecified),26,18,12,28,46*,72*,61*,18,10,6,26
O=C(NC1CCCCCCC1)c1cc(COc2ccc3ncccc3c2)on1,31,24,35,42,62*,73*,73*,28*,-12,2,63*
Cc1cc(-c2nnc3n2N=C(c2ccc(-c4ccccc4)cc2)CS3)n[nH]1,-21,-2,-16,16,-17,15,·,·,·,·,·
O=C(O)CCC(=O)c1ccc2c(c1)OCCO2,-38,0,-1,-11,-14,3,·,·,·,·,·
O=S(=O)(c1cc(F)ccc1F)N1CCN(c2ncnc3ccccc23)CC1,23,8,19,18,51*,59*,63*,58*,10,19*,53*
CC(C)N1C(=O)S/C(=C/c2ccc(Sc3nc4ccccc4[nH]3)o2)C1=O,14,10,19,2,4,38,·,·,·,·,·
O=C(CN1C(=O)C2(OCCCO2)c2ccccc21)NCc1ccc2ccccc2c1,-4,·,·,·,-10,·,·,·,·,·,·
